From PubChem
The full list was thinned out, with hits kept by preference.
TbPYK inhibitor = T. brucei pyruvate kinase inhibition; Potency, µM (highest dose often 76.8 µM), usual class: inhibitors; actives 0.12% (n = 410,000); Q57TT1; TbPYK enzyme, Kinase-Glo Plus ATP luminescence, 45 min; AID 624173; note: nearly all actives have a fitted effect of over 50% in size
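In this concentration-response screen, enzyme-free wells defined baseline while DMSO plates tracked drift. Each reaction combined TbPYK, substrate, compound and 130 uM ADP for 45 min at room temperature. Kinase-Glo Plus luminescence gave the signal.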
RE007 growth inh = less growth of the S. pombe RE007 Vpr strain. S. pombe RE007 Vpr strain, BacTiter-Glo ATP luminescence, 24 h. Potency, µM (titrated, usually from 92.2 µM), usual class: inhibitors. actives 0.21% (n = 360,000); active = well fitted falling curve with a large enough effect; inconclusive = small, poorly fitted or top-dose-only effect; inactive = no such curve, though single readings can be large or run the other way; note: nearly all actives have a fitted effect of over 50% in size
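Fission yeast RE007 carrying one integrated HIV-1 vpr copy, seeded at OD 0.01 in PMG+AL medium with 23 nL pinned compound. Grown 24 h at 30 degrees; viability read by BacTiter-Glo luminescence after 5 min.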
Cycloheximide cs = affects cycloheximide protein synthesis inhibition readout, counter-screen; cell reporter, cycloheximide protein synthesis inhibition counterscreen; max response, %; actives 12% (n = 300,000); in the data active = max response mostly above about 13%, no sharp cut-off; inactive = mostly below about 14%; note: read at 38.3 µM for the half of the compounds with a filed dose
FBPA Giardia inh = inhibitors of Giardia lamblia fructose-1,6-bisphosphate aldolase; A8B2U2; purified Giardia FBPA; Potency, µM (top dose mostly 59.6 µM), usual class: inhibitors; actives 0.71% (n = 290,000); AID 2451; note: nearly all actives have a fitted effect of over 55% in size
Target sequence (A8B2U2 whole entry, looked up): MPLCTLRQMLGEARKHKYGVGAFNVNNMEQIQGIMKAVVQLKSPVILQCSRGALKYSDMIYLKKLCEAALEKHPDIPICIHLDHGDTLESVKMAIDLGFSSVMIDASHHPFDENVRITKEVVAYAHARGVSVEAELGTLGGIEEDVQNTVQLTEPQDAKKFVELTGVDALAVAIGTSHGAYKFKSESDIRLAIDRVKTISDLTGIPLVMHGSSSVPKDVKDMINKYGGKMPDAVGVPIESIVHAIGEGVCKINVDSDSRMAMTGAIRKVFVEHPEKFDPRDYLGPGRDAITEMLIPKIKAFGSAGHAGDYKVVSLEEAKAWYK
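40 nM FBPA preincubated 10 min at RT with compound (up to 57.5 uM final), then substrate plus GAPDH/TPI/NAD/arsenate coupling and diaphorase/resazurin added. Fluorescence read after 20 min at RT, 525/598 nm.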
Shiga inhibitor = blocks Shiga toxin action in Vero cells; inhibition, % at 38.7 µM; actives 9.2% (n = 290,000); Vero cells, Shiga toxin protein synthesis inhibition reporter; in the data active = inhibition mostly above about 28%, no sharp cut-off; inactive = mostly below about 43%
LmPK inhibitor = LmPK (Leishmania mexicana) enzyme inhibition; Potency, µM (highest dose often 57.5 µM), hits mostly inhibitors; AID 1721; purified LmPK, Kinase-Glo ATP luminescence, 1 h; Q27686; actives 0.37% (n = 290,000)
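0.1 nM LmPK, 0.5 mM PEP, 0.1 mM ADP; 50 mM imidazole pH 7.2, 7 mM MgCl2, 50 mM KCl; 1 h RT. Kinase-Glo luminescence readout, normalized to no-enzyme (full inhibition) and uninhibited wells.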
Numbers stand for hits; – = inactive; ? = inconclusive; · = no result given; + = active, no number; [ ] = remark or other dose. Unless noted, calls come from the whole dose curve; as a rule, active = well fitted curve in the direction sought with a large enough effect; inconclusive = small, poorly fitted or top-dose-only effect, or another doubt; inactive = no such curve, though single readings can be large; an effect the other way counts as inactive or inconclusive.

SMILES	TbPYK inhibitor	RE007 growth inh	Cycloheximide cs	FBPA Giardia inh	Shiga inhibitor	LmPK inhibitor
COc1ccc(-c2cc(-c3n[nH]c(=S)n3-c3cc(OC)ccc3OC)[nH]n2)cc1	?	–	–	–	–	?
COc1ccc2c(c1)cc(C(O)c1ccccn1)n2S(=O)(=O)c1ccccc1 (configuration not stated)	–	–	19	–	41	–
OCCNCc1ccc(OCc2ccc(Cl)cc2Cl)cc1	–	–	25	–	–	–
Cc1cccc(C)c1N=Nc1c(C)cc(O)cc1C	–	25.1µM	–	–	–	–
c1ccc(SCc2cn3cccnc3n2)nc1	–	–	–	–	–	–
Cc1noc(C)c1-c1cc(NC2CCNCC2)ncn1	·	·	·	–	·	·
Nc1nc2cc3c(cc2cc1C(=O)NCc1ccc(F)cc1)OCO3	–	–	·	·	·	·
Cc1ccc(-c2nc(Nc3ccc(N4CCOCC4)cc3)c3ccccc3n2)cc1	–	–	–	–	52	–
CCSc1nnc(NC(=O)CCNC(=O)c2ccccc2Cl)s1	–	–	·	·	·	·
O=C1CCN(CCc2ccccc2)CCN1C(CSc1ccc(Br)cc1)c1ccccc1 (configuration not stated)	·	·	33	–	–	·
CC(=O)N(CC(O)CO)c1c(I)c(C(=O)NCCO)c(I)c(C(=O)NCC(O)CO)c1I (configuration not stated)	–	·	·	·	·	·
CCCCSC1(SCCCC)N=C(N)C2(C#N)C(c3ccccc3)NC(C)=C(C)C12C#N (configuration not stated)	–	–	–	–	–	–
CC(C)(CO)CNC(=O)CCc1nnc(-c2ccc(-c3ccccc3)cc2)o1	–	–	25	–	60	–
COCC1CCN(C(=O)CCc2nnc(CCCCc3ccccc3)o2)CC1	–	–	–	–	–	–
NS(=O)(=O)c1ccc(CNC(=O)c2ccc(S(=O)(=O)NCc3ccco3)cc2)cc1	–	–	·	·	·	·
CC(C)=Cc1oc2ccc([N+](=O)[O-])cc2c1N1CCOCC1	–	–	21	–	65	–
COc1ccccc1/C=C/C(=O)Nc1ccc2c(c1)OCCO2	–	–	56	–	99	–
Cc1ccsc1C(=O)NNC(=O)C1C2C=CC(C2)C1C(=O)O (configuration not stated)	–	·	120.7	–	96.5	–
O=C1c2cccc3c2[C@@H](CCC3)CN1[C@@H]1CN2CCC1CC2	–	·	·	·	·	·
CCCOc1ccccc1/C=C(\C#N)C(=O)Nc1cccnc1	–	–	34	–	78	–
Cc1ccc(-c2nnc(N)s2)cc1	–	–	43	–	66	–
CCOC(=O)c1sc(N)c(C(=O)Nc2ccccc2)c1C	?	–	27.0	?	46.4	–
Cc1cccc(C(=O)N2N=C(c3ccc(NS(C)(=O)=O)cc3)CC2c2cccs2)c1 (configuration not stated)	–	–	–	–	–	–
CCC(C)(C)c1ccc(Oc2cccc(C(=O)O)c2)cc1	–	–	39	?	163	–
COCCn1c(=O)c(-c2cccc(C#N)c2)nc2cnc(N3CCN(C)CC3)nc21	·	·	·	–	·	·
SMILES	TbPYK inhibitor	RE007 growth inh	Cycloheximide cs	FBPA Giardia inh	Shiga inhibitor	LmPK inhibitor
COc1cc2c(c(OC)c1OC)-c1ccc(OC)c(=O)cc1[C@@H](NC=O)CC2	·	·	–	–	–	·
CC(C)C[C@@H](CO)NS(=O)(=O)c1c(F)cccc1F	–	–	·	·	·	·
Cc1cc2nc(/C(C#N)=C/c3ccncc3)[nH]c2cc1C	–	–	–	–	–	–
N#Cc1nc(COc2ccccc2)oc1N1CCN(Cc2ccccc2)CC1	–	–	–	–	–	–
CN1CCN(CC(=O)Nc2nc3ccccc3s2)CC1	–	–	18	?	–	–
COc1ccc(C=CC(=O)c2ccc([N+](=O)[O-])cc2)cc1	–	–	·	·	·	·
O=C(Cn1nnc(-c2ccccc2NC(=O)c2ccccc2)n1)Nc1ccc2c(c1)OCCO2	–	–	–	–	–	–
Cc1cccc(NC(=O)N2CCCC2)c1	–	–	–	–	–	–
Cc1ccc(C(=O)NCCSC(C)(C)C)cc1[N+](=O)[O-]	–	–	53.8	–	94.9	–
N#Cc1cccc(CS(=O)(=O)c2nc3ccccc3s2)c1	·	·	·	–	·	·
Cc1ccc(OCc2ccc(C(=O)NN)o2)c([N+](=O)[O-])c1	–	–	37	–	–	–
Oc1cccc2c(NC(=S)Nc3ccc(OC(F)F)cc3)cccc12	–	–	74.1	?	88.4	–
CC(C)NC1=C(Cl)C(=O)c2ccccc2C1=O	–	?	21	?	–	–
CN(Cc1ccccc1)C(=O)c1[nH]cnc1C(=O)Nc1ccccc1F	–	–	·	·	·	·
CCOc1ccccc1-c1ccc(C(=O)O)s1	·	·	44	–	+	·
COc1ccc(-c2csc(C(NC(C)=O)c3ccccc3)n2)cn1 (configuration not stated)	–	–[18.4 µM]	·	·	·	·
Fc1cccc(NCCc2c[nH]c3ccccc23)n1	–	·	37	–	–	–
CC(C)CCNC(=O)/C=C/c1ccc(Br)cc1	–	·	37	–	100	–
O=C(/C=C/c1ccc(Cl)c(Cl)c1)N1CCOCC1	–	–	24	–	104	–
COCCNc1nc(-c2cc(F)ccc2C)c2sc(-c3ccccc3)cc2n1	–	–	·	·	·	·
COc1cccc(-c2cc(C(=O)N3CCCCC3C)no2)c1 (configuration not stated)	–	–	28	–	105	–
Cc1ccc(C(=O)CCNc2ccccc2)o1	–	11.2µM	27.4	–	75.8	–
S=C(Nc1ccccc1)N1N=C(c2cccs2)CC1c1cccs1 (configuration not stated)	–	–	–	–	20	–
Cc1ccc(OCn2c(=O)sc3ccccc32)cc1	–	–	47	–	65	–
CC(C)Oc1cccc(-c2cc(C(=O)NN3CCOCC3)c3ccccc3n2)c1	–	–	12	·	–	–
SMILES	TbPYK inhibitor	RE007 growth inh	Cycloheximide cs	FBPA Giardia inh	Shiga inhibitor	LmPK inhibitor
CSCCNC(=O)c1ccc(C(C)(C)C)cc1	–	?	27.5	–	91.6	–
COc1ccc(CCNC(=O)c2cnc(C)cn2)cc1	–	–	–	·	–	–
CCCCNC(=S)Nc1ccc([N+](=O)[O-])cc1	–	–	–	–	–	–
COc1ccc(OCC(=O)NC(=S)N2CCCc3ccccc32)cc1	–	–	34.9	?	152.4	–
CC(=O)c1c(C)[nH]c(C(=O)OCc2csc(CC(=O)Nc3ccccc3C)n2)c1C	–	–	·	·	·	·
O=C(O)c1ccccc1N/N=C/c1cc(Br)cc(Br)c1O	–	–	37.4	–	126.5	–
Cc1ccc(NC(=S)N2CCCCC2CO)cc1C (configuration not stated)	–	–	15	–	–	–
O=C(O)C(=O)/C(=C\c1ccsc1)c1ccc2ccccc2n1	–	–	27	·	87	–
Oc1ccccc1N1CCN(C(=S)NCCc2ccccc2)CC1	–	–	27	–	31	–
Cc1ccc(Nc2nc(C)nc3c2oc2ccccc23)cc1	–	–	11	–	–	–
NC(=O)c1ccccc1NC(=O)CSC1=NCCS1	–	–	11	–	–	–
